DT40 TDP1 CPT: qHTS for Inhibitors of human tyrosyl-DNA phosphodiesterase 1 (TDP1): qHTS in cells in presence of CPT; chicken DT40 Tdp1-/-;hTDP1 cells + 20 nM CPT, ATP luminescence, 48 h; Potency, µM (titrated, usually from 46.2 µM), most hits filed as inhibitors; 420,000 tested, 12% active; also: nearly all actives have a fitted effect of over 55% in size
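Chicken DT40 Tdp1-/- cells stably complemented with human TDP1 were seeded at 400 cells/well in medium containing 20 nM camptothecin, exposed to pin-transferred compounds, and grown at 37 °C for at least 48 hr. Viability was read as ATP luminescence.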
DT40 TDP1 no CPT: qHTS for Inhibitors of human tyrosyl-DNA phosphodiesterase 1 (TDP1): qHTS in cells in absence of CPT; DT40 Tdp1-/- hTDP1 cells, no CPT, ATP luminescence, 48 h; Potency, µM (titrated, usually from 46.2 µM), actives largely listed as inhibitors; 420,000 tested, 15% active; AID 686978, 2013; also: nearly all actives have a fitted effect of over 55% in size
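Camptothecin absent (DMSO only). Human TDP1-complemented DT40 knockout cells, 400 cells/well, 37 °C for minimum 48 hr; ATP measured via CellTiter-Glo, 30 min dark incubation, luminescence.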
uPA surface inh: qHTS for Inhibitors of Cell Surface uPA Generation; cell surface uPA generation assay, qHTS; Potency, µM (series often up to 38.3 µM), hits mostly inhibitors; 330,000 tested, 0.31% active; active = well fitted inhibition curve with a large enough effect; inconclusive = small, poorly fitted or top-dose-only effect; inactive = no such curve, though single readings can be large or run the other way; tested in mouse RAW 264.7 cells; also: nearly all actives have a fitted effect of over 55% in size
miR-21 act: qHTS Assay for Modulators of miRNAs and/orActivators of miR-21; AID 2288, 2010; 340,000 tested, under 10 active; HeLa miR-21 FLuc reporter, luciferase, 48 h; Potency, µM (doses to about 38.3 µM), actives largely listed as activators;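 also: miR-21 action dims this reporter so a rising signal means less miR-21 action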
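HeLa miR-21-FLuc reporter line, endogenous miR-21; 2000 cells/well in DMEM/10% FBS; compound titration up to ~40uM final, 48 h, 37 degree Celsius; luciferase detection reagent, 15 min lysis, CCD luminescence.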
TDP1 block: qHTS Assay for Inhibitors of Tyrosyl-DNA Phosphodiesterase (TDP1); Tyrosyl-DNA phosphodiesterase 1 (Homo sapiens), Q9NUW8; recombinant TDP1, AlphaScreen DNA substrate cleavage; Potency, µM (top dose mostly 130 µM), usual class: inhibitors; 350,000 tested, 0.28% active; also: nearly all actives have a fitted effect of over 40% in size
Target sequence (Q9NUW8 whole entry, looked up): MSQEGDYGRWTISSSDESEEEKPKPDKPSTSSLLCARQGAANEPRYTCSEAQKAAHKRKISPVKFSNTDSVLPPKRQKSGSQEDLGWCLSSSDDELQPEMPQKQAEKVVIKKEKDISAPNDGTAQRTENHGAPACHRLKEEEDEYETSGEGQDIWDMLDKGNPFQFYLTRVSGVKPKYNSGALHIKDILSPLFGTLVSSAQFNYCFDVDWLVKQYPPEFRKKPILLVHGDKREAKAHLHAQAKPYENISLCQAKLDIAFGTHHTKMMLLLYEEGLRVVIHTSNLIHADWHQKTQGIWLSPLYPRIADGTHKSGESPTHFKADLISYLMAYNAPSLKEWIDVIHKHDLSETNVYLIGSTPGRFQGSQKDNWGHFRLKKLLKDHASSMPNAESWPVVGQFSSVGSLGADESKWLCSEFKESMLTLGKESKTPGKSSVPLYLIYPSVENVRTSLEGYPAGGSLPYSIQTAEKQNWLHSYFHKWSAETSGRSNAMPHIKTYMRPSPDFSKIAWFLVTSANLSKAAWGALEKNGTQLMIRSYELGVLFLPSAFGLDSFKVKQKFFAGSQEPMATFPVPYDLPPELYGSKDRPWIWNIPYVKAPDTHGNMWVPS
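Enzyme-compound mixtures sat 15 min at room temperature, followed by a 5 min reaction with 15 nM final substrate and 10 min with AlphaScreen beads. Recombinant human Tdp1 was used at 1 nM final.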
Hits are given with their value; n = inactive; u = inconclusive; x = no result given; [ ] = remark or other dose. Shown are actives, neighbours in structure and some others; about 16% of the full set was active somewhere. Unless noted, calls follow the shape of the dose curve; as a rule, active = well fitted curve in the direction sought with a large enough effect; inconclusive = small, poorly fitted or top-dose-only effect, or another doubt; inactive = no such curve, though single readings can be large; an effect the other way counts as inactive or inconclusive.

SMILES | DT40 TDP1 CPT | DT40 TDP1 no CPT | uPA surface inh | miR-21 act | TDP1 block
CCOC(=O)c1ccc([N+](=O)[O-])cc1NC(C)=O | n | n | n | n | n
CC(=O)c1c(C)[nH]c(C(=O)NCc2ccco2)c1C | n | n | n | n | n
COc1ccc(OC)c(-c2nc3c(C#N)c[nH]n3c2NC2CCCCC2)c1 | u | u | x | u | n
CCOc1ccc(N(CC(=O)NCc2ccccc2)C(=O)CCC(=O)Nc2nccs2)cc1 | n | u | x | n | n
COc1cc(C(=O)NCCOc2cc(C)ccc2C(C)C)cc(OC)c1OC | u | 12µM | n | n | x
Cc1noc(/C=C/c2cccnc2)c1[N+](=O)[O-] | 21µM | 13µM | 7.9µM | u | x
CCCn1c(SCC(=O)Nc2cccc(C(=O)OC)c2)nnc1-c1cccnc1 | n | n | n | n | n
CCc1ccc(OCCCn2c(-c3ccc(Cl)cc3)nc3ccccc3c2=O)cc1 | n | n | x | n | x
O=C(Nc1ccc2c(c1)CCCN2C(=O)c1cccs1)c1cccc(C(F)(F)F)c1 | 13µM | 9.2µM | x | n | n
CC(=O)/C=C1\OCc2ccccc21 | n | n | x | x | x
CCCCC(=O)N1CCc2cc(OC)c(OC)cc2C1COc1ccc(C(=O)OCC)cc1 (configuration not stated) | u | 18µM | x | n | n
CCCNc1nc(C)cc(-c2cc(C(=O)Nc3ccccc3)on2)n1 | n | n | n | x | x
C/C(=N\NC(=O)c1ccc2nc[nH]c2c1)c1ccc([N+](=O)[O-])cc1 | x | x | x | n | 79.4µM
O=S(=O)(c1ccc(Br)c2ccccc12)N1CCCC1 | n | n | n | n | x
Nc1ccc2nc(NC(=O)C3CCCCC3)sc2c1 | u | n | n | n | n
c1ccc(-c2ccccc2OCCCCn2ccnc2)cc1 | 23µM | 26µM | n | n | n
COc1ccccc1NC(=O)C(=O)c1cn(CC(=O)N2CCCC2)c2ccccc12 | u | n | n | n | n
O=C(NCCc1cccs1)c1ccc(CS(=O)Cc2ccc(Cl)cc2)o1 (configuration not stated) | u | n | n | n | n
CC(=O)Nc1ccc(S(=O)(=O)NCC(=O)NNC(=O)COc2ccccc2Cl)cc1 | n | n | n | x | x
Cn1cnc([N+](=O)[O-])c1Sc1ccc(C(C)(C)C)cc1 | u | u | n | n | n
COCc1nc2ccccc2n1Cc1ccc(C(C)(C)C)cc1 | 21µM | 26µM | x | n | n
Cc1ccc(NC(=S)Nc2cccnc2)c(S(=O)(=O)N2CCCCC2)c1 | 23µM | 16µM | n | n | n
Nc1nc(-c2nc3ccccc3[nH]2)cs1 | 23µM | u | n | n | n
Cc1ccc(-c2cc(C(F)F)n3ncc(C(=O)N4CCN(c5cccc(C)c5C)CC4)c3n2)cc1 | u | 18µM | n | n | n
COc1ccc(Cl)cc1NC(=O)CN(C)CC(=O)Nc1ccccc1-c1ccccc1 | 18µM | 23µM | n | n | n
SMILES | DT40 TDP1 CPT | DT40 TDP1 no CPT | uPA surface inh | miR-21 act | TDP1 block
COc1ccccc1NC(=S)NC1CCC(CC2CCC(NC(=S)Nc3ccccc3OC)CC2)CC1 (configuration not stated) | 10.3µM | 13µM | n | n | n
O=c1cc(-c2ccccc2)nc(Sc2ccc([N+](=O)[O-])cc2[N+](=O)[O-])[nH]1 | u | u | n | x | x
Cc1cc(Cl)ccc1OCC(=O)NNC(=O)c1cnccn1 | 10µM | 23µM | n | n | n
COc1ccccc1NC(=S)NC1CCCC1 | n | n | n | x | x
Cc1ccc2c(C(=O)CCl)c(C)[nH]c2c1 | 3.7µM | 2.6µM | n | n | x
CC1CCCN(S(=O)(=O)c2ccc(S(=O)(=O)N3CCCN(Cc4ccccc4)C3)cc2)C1 (configuration not stated) | 16µM | u | x | n | n
CCOc1ncccc1C(=O)Nc1ccc(Cl)c(S(=O)(=O)N2CCCC2)c1 | 21µM | 21µM | n | n | n
CC(C)(C)NC(=O)CN(C(=O)c1snc(C(=O)NC2CCCCC2)c1N)c1ccccc1F | u | 21µM | n | n | x
CCN1CCN(c2nc(Nc3cccc(C)c3)nc(N)c2[N+](=O)[O-])CC1 | u | 18µM | n | n | n

Source: PubChem (National Center for Advancing Translational Sciences (NCATS))
